From PubChem BioAssay (NCI)
This is part of a sample that, as a whole, favours compounds with a hit. Of some 83,000 tested, about 20% had one in any assay.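 48-hour exposure, single concentration, 96-well plates; percent growth endpoint where 0 means no net growth. Active: below 10.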 The source made the active and inactive calls.

test system: MOLT-4 leukemia; test: NCI-60 one-dose screen, 48 h (100 = growth as untreated, 0 = no growth, -100 = all killed); conditions: 10 µM unless noted

**Q.** Which growth does the source give for c1nc(SC2=NCCN2)c2[nH]cnc2n1 here?
**A.** 16% (inactive)

**Q.** Which growth does the source give for O=C(C[n+]1cccc(Br)c1)c1ccc2c(c1)CCCC2 here?
**A.** 86.2% (inactive)

**Q.** Which growth does the source give for NS(=O)(=O)c1ccc(-n2nc(-c3ccc(Cl)cc3)ccc2=O)cc1 here?
**A.** 96.4% (inactive)

**Q.** Which growth does the source give for O=[N+]([O-])c1ccc(NS(=O)(=O)c2ccccc2)c2ccccc12 here?
**A.** 38% (inactive)

**Q.** Which growth does the source give for CCC1S/C(=N\N=C(/C)c2cccs2)N(c2ccccc2)C1=O (configuration not stated) here?
**A.** 63.9% (inactive)

**Q.** With Cc1cc(NCCN(C(C)C)C(C)C)nc(/N=C(\N)Nc2ccc(Cl)c(C(F)(F)F)c2)n1 as the molecule, how does the growth read?
**A.** -69.2% (active)

**Q.** How did the growth turn out when C=CCn1c(SCC(=O)Nc2ccc(/C(C)=N\O)cc2)nnc1-c1cc(-c2ccc(OC)cc2)nc2ccccc12 was run?
**A.** 1.81% (active)
